Several values for one entry are separate records, joined by “and”; a condition that tells them apart may be missing. Identical values can stand only once. Records with an inconclusive call do not appear. Some structures have more than one record in an assay (separate samples or runs), and their calls can disagree. Activity calls are given as the source filed them. Rule for the calls: active = hit-call score of the fitted dose curve at least 0.9, where 1 is the maximum; inconclusive = response in the unintended direction; inactive = score below 0.9.

For the assay, the system named is frog Estrogen Receptor (ER2), gene 100174814. Briefly: ATG_frER2_XSP2: Attagene TRANS-FACTORIAL Multi-Species (XSP2) HepG2 Assay for frog Estrogen Receptor (ER2) (AID 2283828). In a few lines:
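Cells were transfected with reporter constructs under GAL4-UAS control, dosed with chemicals for 24 h, then lysed for RNA; the frog ER2-driven reporter mRNA was quantified by capillary electrophoresis of labeled PCR fragments, with activity fitted upward from DMSO.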
Turning to `CCOC(=O)C(O)(c1ccc(Cl)cc1)c1ccc(Cl)cc1`, the AC50 (commonly the midpoint of the concentration-response curve, whichever way the signal moves) was 9.66 µM (active) and 8.68 µM (active).

As to `CCC(=O)O[C@H]1CC[C@H]2[C@@H]3CCC4=CC(=O)CC[C@]4(C)[C@H]3CC[C@]12C`, the AC50 is 29.8 nM (active).

On to `C[C@]12CCC(=O)C=C1CC[C@@H]1[C@@H]2CC[C@]2(C)C(=O)CC[C@@H]12`, for which the AC50 was 552 nM (active) and the call was inactive.

Consider `c1cc2ccc3cccc4ccc(c1)c2c34`, for which the AC50 was 5720 nM (active) and the outcome was inactive.

For `Oc1ccc(C(c2ccc(O)cc2)(C(F)(F)F)C(F)(F)F)cc1`, the AC50 was 151 nM (active) and 386 nM (active).

For `C[C@]12CCC(=O)C=C1CC[C@@H]1[C@@H]2CC[C@@]2(C)[C@H]1CC[C@]2(C)O`, the AC50 was 11.6 nM (active).

Take `CC(C)(O)C(=O)Nc1ccc([N+](=O)[O-])c(C(F)(F)F)c1`: the compound was called inactive.

As for `CC(C)(c1ccccc1)c1ccc(O)cc1`, the AC50 is 1560 nM (active).

As for `Clc1ccc(C(c2ccccc2Cl)C(Cl)(Cl)Cl)cc1` (centres undefined), the AC50 is 824 nM (active).

With `Cc1cc(-c2ccc(N)c(C)c2)ccc1N`, the concentration at half-maximal activity (AC50) is 22.1 µM (active) and 10.6 µM (active).

Turning to `CC(c1ccc(O)cc1)(c1ccc(O)cc1)c1ccc(O)cc1`, the compound was called inactive.

Regarding `ClC(Cl)=C(c1ccc(Cl)cc1)c1ccc(Cl)cc1`, the AC50 is 10000 nM (active).

The values are drawn from PubChem BioAssay (EPA / NIEHS).
